Data published in PubChem BioAssay (NCATS).
Values without a mark were called inactive. Results filed as inconclusive are left out. Where a call stands in place of a potency, no number is given. The source made the active and inactive calls. Unless noted, the call rests on the fitted dose curve; in most records, active means well fitted curve in the direction sought with a large enough effect; inconclusive means small, poorly fitted or top-dose-only effect, or another doubt; inactive means no such curve, though single readings can be large; an effect the other way counts as inactive or inconclusive.

Assays:
[1] = target: Arylsulfatase A (Homo sapiens) (UniProt P15289); assay: qHTS screen for enhancers of Arylsulfatase A (ASA1): LOPAC Validation Assay (AID 720538); details: ASA enzyme activity, LOPAC qHTS enhancer assay; series mostly up to 57.5 µM
Summary of the method: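 MLD patient fibroblasts (SV40, ASA-I179S), 1536-well; adhere 6 hrs; cpd 48h, 37 degree C, 5% CO2; pNCS 0.5mM final in lysis buffer, 14h RT; stop 1N NaOH final; fluor. Ex525/Em598.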

[2] = qHTS for compounds that reverse cellular toxicity of Amyloid beta (A-beta) peptide in yeast: LOPAC Validation Assay (AID 720559); details: yeast expressing A-beta; series mostly up to 46.1 µM
Summary of the method: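 Medium dispensed, compounds pinned, A-beta yeast suspension added; plates held at 30 C for 48 hr; absorbance measured at 600 nm to gauge growth; values scaled between DMSO and FeCl3/clioquinol (equimolar) controls.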

[3] = qHTS for Activators of Parkin Expression: LOPAC Validation Assay (NLuc Reporter) (AID 720572); details: Parkin promoter NanoLuc reporter cells, luminescence, percent of positive control, DMSO as zero; series mostly up to 46.1 µM
Summary of the method: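 Compound effects on Parkin promoter activity were measured as NanoLuc luminescence after 24 h at 37 C. The neuronal reporter line also carried FLuc, which was read first. LOPAC compounds were tested at 7 concentrations, with normalization to DMSO (0%) and positive control (100%).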

[4] = qHTS for Activators of Parkin Expression: LOPAC Validation Assay (FLuc Reporter) (AID 720573); details: Cell line, PRKN promoter firefly luciferase reporter, vehicle wells = 0, positive control = 100%; series mostly up to 46.1 µM
Summary of the method: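 Cells seeded, 24 h; compounds pinned, 7-pt dose response; 24 h at 37 C/5% CO2; volume reduced; FLuc reagent 10 min RT; luminescence read. Normalization: DMSO = 0, positive control = 100%.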

[5] = target: Tyrosine-protein kinase Yes (Homo sapiens) (UniProt P07947); assay: qHTS for small molecule inhibitors of Yes1 kinase: Primary Screen (AID 686947); details: Yes1 kinase biochemical qHTS inhibition; series mostly up to 76.9 µM; further: nearly all actives have a fitted effect of over 60% in size; further: potency means the concentration at half of the fitted maximal effect
Summary of the method: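 In this qHTS format, inhibition is expressed relative to DMSO controls with enzyme (maximum) and without enzyme (minimum). The 60 min room-temperature reaction uses 0.1 mM ATP, with ADP detected by luminescence.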

[6] = qHTS for small molecule inhibitors of Yes1 kinase: Counter Assay (AID 686950); details: series mostly up to 76.9 µM;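 further: no kinase present so only ADP-Glo detection of a fixed ADP amount is tested; luminescence from ADP-Glo reporting ADP in a fixed ATP and ADP mixture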
Summary of the method: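 ADP-Glo luminescence read after a 60 min room-temperature incubation of compound with an ATP/ADP mix (0.08 mM/0.02 mM) and no kinase, following a 20 min compound preincubation. Signal scaled between ATP+ADP (max) and 0.1 mM ATP-only (min) wells; Tris pH 7.5, Mg2+, DTT.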

[7] = target: Nuclear receptor ROR-gamma (Homo sapiens) (UniProt P51449); assay: qHTS assay for small molecule antagonists of the retinoid-related orphan receptor gamma (ROR-gamma) signaling pathway (AID 651802); details: ROR-gamma antagonist cell reporter assay; series mostly up to 92.2 µM;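 further: CHO cells with doxycycline-induced ROR-gamma expression; luciferase reporter luminescence driven by ROR response element; nearly all actives have a fitted effect of over 60% in size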
Summary of the method: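 Doxycycline-induced reporter activity in engineered CHO cells (TET-inducible ROR, RORE-LUC) was measured by luminescence after 16hr compound exposure at 37C.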

[8] = qHTS assay for small molecule agonists of the antioxidant response element (ARE) signaling pathway measured by Nrf2-dependant transcriptional activity (AID 720636; active means well fitted curve in the direction sought with a large enough effect in the repeat runs; an effect the other way counts as inactive or inconclusive;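 further: HepG2 cells with an ARE-driven luciferase reporter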); details: ARE-luc HepG2, Nrf2 luciferase reporter, 16 h; series mostly up to 92.4 µM
Summary of the method: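 Reporter gene assay, HepG2 ARE-luc: 16 hr compound, 37 C, 5% CO2; read-out luciferase luminescence.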

[9] = qHTS assay for small molecule antagonists of the retinoid-related orphan receptor gamma (ROR-gamma) signaling pathway - cell viability counter screen (AID 720652; active means well fitted curve in the direction sought with a large enough effect in the repeat runs; an effect the other way counts as inactive or inconclusive;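 further: CHO reporter cells with doxycycline-induced ROR-gamma expression; compound exposure lasted 16 hr before ATP read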); details: RORgamma reporter cell line viability counter screen; series mostly up to 92.2 µM
Summary of the method: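 ATP-based viability readout in the ROR-gamma reporter CHO cells after 16 hr compound exposure under doxycycline induction.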

[10] = qHTS assay for small molecule agonists of the antioxidant response element (ARE) signaling pathway measured by Nrf2-dependant transcriptional activity - cell viability counter screen (AID 720653; active means well fitted curve in the direction sought with a large enough effect in the repeat runs; an effect the other way counts as inactive or inconclusive); details: ARE-bla HepG2 viability, CellTiter-Glo ATP luminescence, 16 h; stronger effect = lower value
Summary of the method: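 Cytotoxicity counter screen: intracellular ATP quantified by CellTiter-Glo luminescence in the same ARE-bla HepG2 plates, after 16 h compound exposure and a 2 h beta-lactamase substrate step.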

Chain of Tyrosine-protein kinase Yes (Homo sapiens) (P07947 whole entry, looked up): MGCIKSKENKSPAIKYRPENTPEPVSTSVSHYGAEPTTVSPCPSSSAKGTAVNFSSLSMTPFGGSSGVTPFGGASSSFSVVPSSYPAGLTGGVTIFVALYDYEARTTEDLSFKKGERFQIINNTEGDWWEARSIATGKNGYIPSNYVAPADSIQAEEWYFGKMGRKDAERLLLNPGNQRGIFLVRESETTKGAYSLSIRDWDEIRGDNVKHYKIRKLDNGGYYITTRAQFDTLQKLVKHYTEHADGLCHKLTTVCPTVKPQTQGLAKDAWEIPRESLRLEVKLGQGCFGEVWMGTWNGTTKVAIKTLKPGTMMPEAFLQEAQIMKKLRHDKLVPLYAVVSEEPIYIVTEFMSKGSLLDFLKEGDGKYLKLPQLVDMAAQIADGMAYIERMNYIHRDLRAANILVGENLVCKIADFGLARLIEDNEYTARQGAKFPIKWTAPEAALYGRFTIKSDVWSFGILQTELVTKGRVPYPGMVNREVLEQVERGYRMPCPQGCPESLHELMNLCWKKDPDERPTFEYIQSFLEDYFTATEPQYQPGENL
Chain of Arylsulfatase A (Homo sapiens) (P15289 whole entry, looked up): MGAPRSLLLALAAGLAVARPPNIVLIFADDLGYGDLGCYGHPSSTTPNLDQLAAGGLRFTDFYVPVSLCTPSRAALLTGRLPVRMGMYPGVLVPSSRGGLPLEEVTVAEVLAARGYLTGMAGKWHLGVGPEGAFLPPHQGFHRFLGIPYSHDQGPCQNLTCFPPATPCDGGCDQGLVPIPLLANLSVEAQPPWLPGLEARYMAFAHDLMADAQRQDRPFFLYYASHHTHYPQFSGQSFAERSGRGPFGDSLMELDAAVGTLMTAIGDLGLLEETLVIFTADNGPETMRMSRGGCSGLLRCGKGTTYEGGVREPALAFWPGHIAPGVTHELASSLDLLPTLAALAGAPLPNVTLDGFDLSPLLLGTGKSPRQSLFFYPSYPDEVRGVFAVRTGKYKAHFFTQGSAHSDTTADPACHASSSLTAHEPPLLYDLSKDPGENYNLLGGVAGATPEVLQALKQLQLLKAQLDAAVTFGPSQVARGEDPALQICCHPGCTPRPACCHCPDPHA
Chain of Nuclear receptor ROR-gamma (Homo sapiens) (P51449 whole entry, looked up): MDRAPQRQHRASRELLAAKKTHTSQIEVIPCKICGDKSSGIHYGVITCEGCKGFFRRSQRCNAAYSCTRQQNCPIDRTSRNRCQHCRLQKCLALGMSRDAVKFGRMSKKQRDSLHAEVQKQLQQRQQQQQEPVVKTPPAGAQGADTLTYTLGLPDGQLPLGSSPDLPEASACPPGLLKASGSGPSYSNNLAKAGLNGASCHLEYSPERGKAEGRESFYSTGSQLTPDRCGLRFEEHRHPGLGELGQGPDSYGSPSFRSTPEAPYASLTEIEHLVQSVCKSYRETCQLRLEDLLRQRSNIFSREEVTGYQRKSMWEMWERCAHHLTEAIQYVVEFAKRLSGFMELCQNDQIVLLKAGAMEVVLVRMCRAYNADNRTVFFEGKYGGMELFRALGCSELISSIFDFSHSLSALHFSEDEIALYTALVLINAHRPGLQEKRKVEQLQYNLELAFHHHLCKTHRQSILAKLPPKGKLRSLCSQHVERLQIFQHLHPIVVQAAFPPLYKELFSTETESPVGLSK

With `CN[C@H](CC(C)C)C(=O)N[C@H]1C(=O)N[C@@H](CC(N)=O)C(=O)N[C@@H]2C(=O)N[C@H]3C(=O)N[C@H](C(=O)N[C@H](C(=O)O)c4cc(O)cc(O)c4-c4cc3ccc4O)[C@H](O)c3ccc(c(Cl)c3)Oc3cc2cc(c3O[C@@H]2O[C@H](CO)[C@@H](O)[C@H](O)[C@@H]2O[C@H]2C[C@](C)(N)[C@H](O)[C@H](C)O2)Oc2ccc(cc2Cl)[C@H]1O` the outcome [1] was “inactive”, the outcome [2] was “inactive” and the outcome [3] was “inactive”. The outcome [4] was “inactive”.

In the case of `COc1ccc2cc([S+]([O-])Cc3ncc(C)c(OC)c3C)nc2c1`, the outcome [2] is reported as “inactive”, the outcome [3] is reported as “inactive” and the outcome [4] is reported as “inactive”.

For `N#Cc1c(NC(=O)c2cccc3ccccc23)sc2c1CCCC2`, the Potency [5] was “inactive” and the outcome [6] was “inactive”.

For `N#Cc1cc(NC(=O)Nc2nnc(-c3ccncc3)s2)ccc1-c1cn[nH]c1`, the outcome [6] was “inactive”.

For `Cc1cc(O)c2c(c1)C(=O)c1cccc(O)c1C2=O`, the outcome [7] was “inactive”, the outcome [8] was “inactive” and the outcome [9] was “inactive”. It also gave a max response [10] of -8.79%.

With `COc1cc2c(cc1OC)[C@@H]1C(=O)c3ccc4c(c3O[C@@H]1CO2)C=CC(C)(C)O4` the Potency [5] was “inactive” and the outcome [6] was “inactive”.

In the case of `C[C@]12CC[C@@H]3c4ccc(O)cc4CC[C@H]3[C@H]1CC[C@H]2O`, the outcome [8] is reported as “inactive” and the max response [10] is reported as -1.4%.

For `N#Cc1ccc(COC[C@H]2O[C@@H](n3c(NCc4ccc(Cl)c(Cl)c4)nc4c(N)ncnc43)[C@@H](O)[C@@H]2O)cc1`, the Potency [5] was 487 nM (active) and the outcome [6] was “inactive”.

With `O=C1c2cccc(O)c2C(=O)c2c(O)cc(CO)cc21` the max response [10] was 1.52%.

With `Cn1c(Nc2ccc(C(F)(F)F)cc2)nc2cc(Oc3ccnc(-c4ncc(C(F)(F)F)[nH]4)c3)ccc21` the outcome [6] was “inactive”.

For `OC[C@@H](O)[C@@H](O)[C@H](O)[C@@H](O)CO`, the outcome [8] was “inactive” and the max response [10] was 2.04%.

For `COc1cc(C)c(Sc2cnc(NC(=O)c3ccc(CNC(C)C(C)(C)C)cc3)s2)cc1C(=O)N1CCN(C(C)=O)CC1` (stereo not drawn), the Potency [5] was 54.7 nM (active) and the outcome [6] was “inactive”.

With `O=c1[nH]c(=O)n([C@H]2C[C@@H](O)[C@@H](CO)O2)cc1C=CBr` the outcome [1] was “inactive”, the outcome [2] was “inactive” and the outcome [3] was “inactive”. For the same compound, the outcome [4] was “inactive”.

With `C=CCNC1=C2C[C@@H](C)C[C@H](OC)[C@@H](O)[C@@H](C)C=C(C)[C@H](OC(N)=O)[C@@H](OC)C=CC=C(C)C(=O)NC(=CC1=O)C2=O` the Potency [5] was “inactive” and the outcome [6] was “inactive”.

With `CC(C=CC1=C(C)CCCC1(C)C)=CC=CC(C)=CC(=O)Nc1ccc(O)cc1` the outcome [8] was “inactive”.
